From PubChem BioAssay AID720597 (Broad Institute, 2013)
Potency and affinity values are given separately. Calls of active or inactive are those of the source.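 How the source made its calls: active means fitted half-maximal dose no more than twice the top valid tested dose, for compounds that lower signal; inconclusive means fit invalid, or curve flat with activity between -70 and -30; inactive means potency past limit, curve flat within ±30, or signal increasing.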

target: NAD-dependent protein deacylase sirtuin-5, mitochondrial (Homo sapiens) (UniProt Q9NXA8); experiment: blockers of sirtuin-5 peptide desuccinylation – biochemical, fluorescence imaging, cherry-pick, set 6, dose response (AID 720597); conditions: Purified SirT5, succinyl-peptide-AMC/trypsin fluorescence; series mostly up to 15 µM;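 further: lower AMC signal can also come from blocking the trypsin step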
Sequence (Q9NXA8 whole entry, looked up): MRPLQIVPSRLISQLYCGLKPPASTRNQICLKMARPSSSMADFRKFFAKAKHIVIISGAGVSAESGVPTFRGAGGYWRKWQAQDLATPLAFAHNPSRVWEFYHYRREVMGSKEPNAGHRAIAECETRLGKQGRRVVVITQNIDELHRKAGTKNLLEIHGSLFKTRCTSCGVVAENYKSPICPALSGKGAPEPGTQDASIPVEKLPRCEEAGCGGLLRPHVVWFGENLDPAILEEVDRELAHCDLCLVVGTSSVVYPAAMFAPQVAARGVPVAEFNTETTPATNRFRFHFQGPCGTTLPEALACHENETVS

outcome, inactive:
COc1ccc(C#Cc2ccc([C@H]3[C@@H](CO)N4C(=O)CN(C(=O)c5cccnc5)C[C@H]34)cc2)cc1
COc1cccc(-c2cn(CC[C@@H]3CC[C@H](NC(=O)CC4CC4)[C@@H](CO)O3)nn2)c1
C[C@H](CO)N1C[C@H](C)[C@@H](CN(C)Cc2ccc(C(F)(F)F)cc2)OCCCC[C@H](C)Oc2ccc(NS(=O)(=O)c3ccc(Cl)cc3)cc2C1=O
C[C@H](CO)N1C[C@H](C)[C@H](CN(C)CC2CCCCC2)Oc2ccc(NS(=O)(=O)c3ccc(Cl)cc3)cc2CC1=O
CO[C@H]1CN(C)C(=O)c2cc(NC(=O)c3ccccc3F)ccc2OC[C@H](C)NC[C@@H]1C
COc1ccccc1C#Cc1cnc2c(c1)C(=O)N([C@@H](C)CO)C[C@H](C)[C@@H](CN(C)C)O2
C[C@@H]1CN([C@@H](C)CO)C(=O)c2cccc(NC(=O)CCCCCC(=O)Nc3ccccc3N)c2O[C@H]1CN(C)Cc1ccc(-c2ccccc2)cc1
COc1ccc([Si](C)(C)[C@H]2[C@H](CCn3cc([C@H](O)c4ccccc4)nn3)O[C@@]3(C(=O)N(Cc4cccc(N5CCOC5=O)c4)c4ccccc43)[C@@H]2C)cc1
C[C@H](CO)N1C[C@H](C)[C@@H](CN(C)Cc2ccc(Cl)c(Cl)c2)Oc2ccc(NS(=O)(=O)c3ccc(Cl)cc3)cc2CC1=O
C[C@H](CO)N1C[C@H](C)[C@@H](CN(C)Cc2ccc(Oc3ccccc3)cc2)Oc2ccc(NC(=O)Cc3ccccc3)cc2C1=O
